Experimental data reported in PubChem BioAssay (EPA / NIEHS).
Records with an inconclusive call do not appear. Activity calls are given as the source filed them. The calls were made as follows, unless noted: active = hit-call score of the fitted dose curve at least 0.9, where 1 is the maximum; inactive = score below 0.9.

Assays:
[1] = read-out: E-selectin (Homo sapiens) (UniProt P16581); assay: BSK_3C_Eselectin: BioMAP Diversity Plus: 3C Assay for Eselectin Biomarker Activity (AID 2283015); conditions: primary human endothelial cells (HUVEC); actives raise or lower the signal
Procedure, shortened: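 Endpoint derived by bidirectional fitting against DMSO vehicle; signal is ELISA-detected E-selectin from primary HUVEC at 24 h post-dosing, with parallel SRB staining (0.1% SRB, 560 nm) flagging cytotoxicity.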

[2] = read-out: Interleukin-1 alpha (IL1a), IL1A (gene 3552); assay: BSK_BE3C_IL1a: BioMAP Diversity Plus: BE3C Assay for Interleukin-1 alpha (IL1a) Biomarker Activity (AID 2283016); conditions: primary human bronchial epithelial cells; actives raise or lower the signal
Procedure, shortened: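 Human primary bronchial epithelial cells, 24 h chemical exposure; IL-1a quantified by ELISA, fitted bidirectionally against DMSO. Cytotoxicity assessed in parallel by SRB total-protein staining at the time of measurement.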

[3] = read-out: Monocyte Chemoattractant Protein-1 (MCP1), CCL2 (gene 6347); assay: BSK_3C_MCP1: BioMAP Diversity Plus: 3C Assay for Monocyte Chemoattractant Protein-1 (MCP1) Biomarker Activity (AID 2283017); conditions: primary human endothelial cells (HUVEC); actives raise or lower the signal
Procedure, shortened: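 Using human vascular primary endothelium, researchers measured MCP-1 by ELISA 24 h after treatment, with DMSO serving as negative control for bidirectional fitting.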

[4] = read-out: Monocyte Chemoattractant Protein-1 (MCP1), CCL2 (gene 6347); assay: BSK_4H_MCP1: BioMAP Diversity Plus: 4H Assay for Monocyte Chemoattractant Protein-1 (MCP1) Biomarker Activity (AID 2283018); conditions: primary human endothelial cells (HUVEC); actives raise or lower the signal
Procedure, shortened: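 Human umbilical vein endothelial cells (4H system) exposed to chemicals for 24 h in 96-well format. MCP-1 measured by ELISA; bidirectional fitting against DMSO, with SRB total-protein staining in parallel cultures for cytotoxicity.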

[5] = read-out: Human Leukocyte Antigen - DR isotype (HLADR), HLA-DRA (gene 3122); assay: BSK_3C_HLADR: BioMAP Diversity Plus: 3C Assay for Human Leukocyte Antigen - DR isotype (HLADR) Biomarker Activity (AID 2283019); conditions: primary human endothelial cells (HUVEC); actives raise or lower the signal
Procedure, shortened: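 Compound added to primary HUVEC cultures, 24 h incubation, then HLA-DR determined by ELISA; endpoint derived by bidirectional fitting relative to DMSO negative control.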

[6] = read-out: Interleukin-8 (IL8), CXCL8 (gene 3576); assay: BSK_3C_IL8: BioMAP Diversity Plus: 3C Assay for Interleukin-8 (IL8) Biomarker Activity (AID 2283020); conditions: primary human endothelial cells (HUVEC); actives raise or lower the signal
Procedure, shortened: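 Primary human umbilical vein endothelial cells were dosed for 24 h. IL-8 was quantified by ELISA and fitted bidirectionally against DMSO. Cytotoxicity was assessed in parallel cultures by SRB staining at 560 nm.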

[7] = read-out: Monokine induced gamma interferon (MIG), CXCL9 (gene 4283); assay: BSK_3C_MIG: BioMAP Diversity Plus: 3C Assay for Monokine induced gamma interferon (MIG) Biomarker Activity (AID 2283021); conditions: primary human endothelial cells (HUVEC); actives raise or lower the signal;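 as to AC50: MIG protein level measured by immunoassay in the treated endothelial cultures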
Procedure, shortened: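 HUVEC primary endothelial cultures dosed with chemical; MIG quantified by ELISA at 24 h. Data fitted bidirectionally against DMSO control, with parallel SRB total-protein staining for cytotoxicity.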

[8] = biological target: human Vitamin D Receptor (VDR), VDR (gene 7421) (UniProt P11473); assay: ATG_VDR_TRANS: Attagene TRANS-FACTORIAL HepG2 Assay for human Vitamin D Receptor (VDR) (AID 2283022; active = hit-call score of the fitted dose curve at least 0.9, where 1 is the maximum)
Chain of human Vitamin D Receptor (VDR), VDR (gene 7421) (P11473 whole entry, looked up): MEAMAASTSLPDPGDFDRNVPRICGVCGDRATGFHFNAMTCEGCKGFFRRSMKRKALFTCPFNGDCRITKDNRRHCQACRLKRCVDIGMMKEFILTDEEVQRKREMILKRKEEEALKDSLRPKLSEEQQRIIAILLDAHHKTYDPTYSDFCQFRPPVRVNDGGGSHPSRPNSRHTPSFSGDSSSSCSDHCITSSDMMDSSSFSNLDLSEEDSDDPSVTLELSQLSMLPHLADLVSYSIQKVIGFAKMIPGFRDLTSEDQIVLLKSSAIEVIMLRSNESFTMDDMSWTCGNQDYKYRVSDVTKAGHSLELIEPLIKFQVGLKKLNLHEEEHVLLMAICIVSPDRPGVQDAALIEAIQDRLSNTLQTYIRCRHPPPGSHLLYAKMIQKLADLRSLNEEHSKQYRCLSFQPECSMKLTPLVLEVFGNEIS
Procedure, shortened: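 Multiplexed TRANS reporter in HepG2; 24 h treatment; reporter mRNA by RT-PCR plus capillary electrophoresis; upregulation scored relative to DMSO.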

[9] = BSK_3C_SRB: Viability Assessment in the BioMAP Diversity Plus: 3C Assay (AID 2283023); conditions: primary human endothelial cells (HUVEC);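 also: fitted both ways against DMSO so a hit may be signal rise or drop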
Procedure, shortened: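 Overt cytotoxicity is gauged in parallel confluent HUVEC cultures by SRB total-protein staining at the time of biomarker measurement, 24 h after dosing. Gain or loss of signal is fitted versus DMSO.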

[10] = read-out: Matrix Metallopeptidase 1 (MMP1), MMP1 (gene 4312); assay: BSK_BE3C_MMP1: BioMAP Diversity Plus: BE3C Assay for Matrix Metallopeptidase 1 (MMP1) Biomarker Activity (AID 2283024); conditions: primary human bronchial epithelial cells; actives raise or lower the signal
Procedure, shortened: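 Human primary bronchial epithelial cells (BE3C system) dosed for 24 h; MMP-1 quantified by ELISA. Bidirectional fit against DMSO; cytotoxicity tracked in parallel cultures by SRB total-protein staining.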

[11] = BSK_3C_Vis: BioMAP Diversity Plus: 3C Assay for Morphology Visualization (AID 2283025); conditions: primary human endothelial cells (HUVEC);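 also: fitted both ways so gain or loss versus DMSO counts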;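 as to AC50: light microscopy image of cell morphology used as background control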
Procedure, shortened: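 Human umbilical vein endothelial cell morphology was inspected by light microscopy 24 h after chemical dosing; scored bidirectionally relative to DMSO.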

[12] = read-out: Pselectin, SELP (gene 6403); assay: BSK_4H_Pselectin: BioMAP Diversity Plus: 4H Assay for Pselectin Biomarker Activity (AID 2283026); conditions: primary human endothelial cells (HUVEC); actives raise or lower the signal
Procedure, shortened: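 Primary human umbilical vein endothelial cells were treated 24 h, and cell-surface P-selectin was then quantified by ELISA. Bidirectional fit versus DMSO; cytotoxicity checked in parallel cultures by SRB total-protein staining.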

[13] = BSK_4H_SRB: Viability Assessment in the BioMAP Diversity Plus: 4H Assay (AID 2283027); conditions: primary human endothelial cells (HUVEC);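 also: cells exposed to compound for 24 h before staining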;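 as to AC50: curves fitted both ways versus DMSO so AC50 may be loss or gain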
Procedure, shortened: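 Human umbilical vein endothelial cells, 24 h after chemical dosing; total protein measured by 0.1% sulforhodamine B staining after 10% TCA fixation, read at 560 nm. Bidirectional fitting against DMSO.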

[14] = BSK_BE3C_SRB: Viability Assessment in the BioMAP Diversity Plus: BE3C Assay (AID 2283028); conditions: primary human bronchial epithelial cells;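 as to AC50: fitted both ways so AC50 may mark signal gain or loss versus DMSO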
Procedure, shortened: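 SRB total-protein staining (0.1%, after TCA fixation) of chemically dosed human bronchial epithelial primary cells at 24 h; DMSO serves as the negative control for bidirectional curve fitting.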

[15] = read-out: Thrombomodulin, THBD (gene 7056); assay: BSK_3C_Thrombomodulin: BioMAP Diversity Plus: 3C Assay for Thrombomodulin Biomarker Activity (AID 2283029); conditions: primary human endothelial cells (HUVEC); actives raise or lower the signal
Procedure, shortened: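 Human umbilical vein endothelial cells were exposed to chemicals for 24 h; cell-surface thrombomodulin quantified by ELISA, with bidirectional fitting against DMSO baseline.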

[16] = read-out: Urokinase-type plasminogen activator receptor (uPAR), PLAUR (gene 5329); assay: BSK_4H_uPAR: BioMAP Diversity Plus: 4H Assay for Urokinase-type plasminogen activator receptor (uPAR) Biomarker Activity (AID 2283030); conditions: primary human endothelial cells (HUVEC); actives raise or lower the signal
Procedure, shortened: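 Endpoint derived via bidirectional curve fitting against DMSO baseline; readout was ELISA detection of uPAR on umbilical vein endothelial cells at 24 h post-treatment, with SRB-stained parallel cultures assessing cytotoxicity.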

[17] = read-out: Vascular endothelial growth factor receptor 2 (Homo sapiens) (UniProt P35968); assay: BSK_4H_VEGFRII: BioMAP Diversity Plus: 4H Assay for Vascular endothelial growth factor receptor 2 (VEGFR2) Biomarker Activity (AID 2283031); conditions: primary human endothelial cells (HUVEC); actives raise or lower the signal;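 as to AC50: cell-surface VEGFR2 protein level quantified by ELISA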
Procedure, shortened: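 In this multiplexed HUVEC system, biomarker ELISA was performed after 24 h chemical exposure. Parallel SRB staining (TCA fixation, 560 nm) tracked cytotoxicity; DMSO served as baseline.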

[18] = read-out: Human Leukocyte Antigen - DR isotype (HLADR), HLA-DRA (gene 3122); assay: BSK_BE3C_HLADR: BioMAP Diversity Plus: BE3C Assay for Human Leukocyte Antigen - DR isotype (HLADR) Biomarker Activity (AID 2283032); conditions: primary human bronchial epithelial cells; actives raise or lower the signal
Procedure, shortened: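 Human primary bronchial epithelial cells (BE3C system) exposed to compound for 24 hours; cell-surface HLA-DR measured by ELISA, fitted bidirectionally relative to DMSO. Total protein by SRB in parallel cultures tracked cytotoxicity.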

[19] = read-out: Vascular cell adhesion molecule 1 (VCAM1), VCAM1 (gene 7412); assay: BSK_4H_VCAM1: BioMAP Diversity Plus: 4H Assay for Vascular cell adhesion molecule 1 (VCAM1) Biomarker Activity (AID 2283033); conditions: primary human endothelial cells (HUVEC); actives raise or lower the signal
Procedure, shortened: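 Primary human umbilical vein endothelial cells, 4H stimulation system, treated for 24 h; cell-surface VCAM-1 quantified by ELISA. Bidirectional fitting against DMSO; cytotoxicity tracked by SRB total-protein staining in parallel cultures.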

[20] = read-out: Interferon-gamma inducible Protein 10 (IP10), CXCL10 (gene 3627); assay: BSK_BE3C_IP10: BioMAP Diversity Plus: BE3C Assay for Interferon-gamma inducible Protein 10 (IP10) Biomarker Activity (AID 2283034); conditions: primary human bronchial epithelial cells; actives raise or lower the signal
Procedure, shortened: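 Primary human bronchial epithelial cells, with IP-10 measured by ELISA 24 hours after chemical dosing. Bidirectional fit against DMSO; cytotoxicity checked by SRB total protein staining in parallel cultures.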

Measured: AC50

Chain of E-selectin (Homo sapiens) (P16581 whole entry, looked up): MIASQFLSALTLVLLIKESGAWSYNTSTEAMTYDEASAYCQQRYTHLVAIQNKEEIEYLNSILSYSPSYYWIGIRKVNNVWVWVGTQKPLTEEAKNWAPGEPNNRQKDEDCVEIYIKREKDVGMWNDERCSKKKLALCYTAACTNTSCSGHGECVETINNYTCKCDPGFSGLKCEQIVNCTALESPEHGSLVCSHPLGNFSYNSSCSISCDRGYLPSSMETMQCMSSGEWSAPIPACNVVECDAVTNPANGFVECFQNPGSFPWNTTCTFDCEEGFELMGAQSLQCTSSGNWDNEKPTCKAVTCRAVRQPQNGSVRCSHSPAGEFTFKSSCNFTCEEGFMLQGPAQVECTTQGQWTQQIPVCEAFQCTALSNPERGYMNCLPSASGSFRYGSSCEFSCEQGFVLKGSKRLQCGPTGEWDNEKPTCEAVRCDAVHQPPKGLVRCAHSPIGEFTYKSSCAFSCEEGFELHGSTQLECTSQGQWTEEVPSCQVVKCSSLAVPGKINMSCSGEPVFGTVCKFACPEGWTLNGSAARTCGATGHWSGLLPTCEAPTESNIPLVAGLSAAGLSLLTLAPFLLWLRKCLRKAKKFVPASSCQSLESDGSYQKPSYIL

CCCCCCCCC(=O)NCc1ccc(O)c(OC)c1
inactive: [1] | [2] | [3] | [6] | [7] | [8] | [9] | [10] | [11] | [12] | [14] | [15] | [16] | [17] | [18] | [19]
active: [4] 3.97 µM | [5] 20 µM | [13] 20 µM | [20] 20 µM

NC(=O)O
inactive: [1] | [2] | [3] | [4] | [5] | [7] | [8] | [9] | [10] | [11] | [12] | [13] | [14] | [15] | [16] | [17] | [18] | [19] | [20]

CCOP(=S)(OCC)SCCS(=O)(=O)CC
inactive: [1] | [2] | [3] | [4] | [5] | [6] | [7] | [8] | [9] | [10] | [11] | [12] | [13] | [14] | [15] | [16] | [17] | [18] | [19] | [20]

C=C(C)C(=O)[O][Sn]([CH2]CCC)([CH2]CCC)[CH2]CCC
active: [1] 0.148 µM | [2] 0.148 µM | [3] 0.46 µM | [4] 0.663 µM | [5] 0.233 µM | [6] 0.148 µM | [7] 0.148 µM | [10] 0.148 µM | [11] 0.468 µM | [12] 0.148 µM | [13] 0.148 µM | [14] 0.148 µM | [15] 1.16 µM | [16] 0.148 µM | [18] 0.148 µM | [19] 0.148 µM | [20] 0.336 µM
inactive: [8]

CCOC(=O)/C=C(C)/C=C/C[C@@H](C)CCCC(C)C
active: [1] 26.5 µM | [2] 20 µM | [3] 31.2 µM | [4] 29.4 µM | [5] 28.1 µM | [7] 30.8 µM | [12] 25.2 µM | [13] 34.3 µM | [15] 5.42 µM | [16] 31.8 µM | [17] 33 µM | [18] 20 µM | [19] 30.6 µM | [20] 20 µM
inactive: [6] | [8] | [10] | [11] | [14]

CCCCC(CC)CO[N+](=O)[O-] (stereo not given)
active: [1] 35.8 µM | [4] 20 µM | [5] 35.4 µM | [9] 34.9 µM | [11] 37.4 µM | [12] 30.6 µM | [13] 36.1 µM | [16] 33 µM | [17] 31.9 µM | [18] 32.6 µM | [19] 30.5 µM
inactive: [2] | [3] | [6] | [7] | [10] | [14] | [15] | [20]
